In PubChem BioAssay (EPA / NIEHS):
Inconclusive results are not listed. Active and inactive are the calls of the source. How the source made its calls, unless noted: active means hit-call score of the fitted dose curve at least 0.9, where 1 is the maximum; inconclusive means response in the unintended direction; inactive means score below 0.9.

How the values were obtained:
[1] = target: Cellular tumor antigen p53 (Homo sapiens) (UniProt P04637); test: TOX21_p53_BLA_p2_ratio: Tox21 HCT-116 p53 Agonism Beta-lactamase Assay, Ratio, Phase 2 (AID 2283592)
Cellular tumor antigen p53 (Homo sapiens), sequence (P04637 whole entry, looked up): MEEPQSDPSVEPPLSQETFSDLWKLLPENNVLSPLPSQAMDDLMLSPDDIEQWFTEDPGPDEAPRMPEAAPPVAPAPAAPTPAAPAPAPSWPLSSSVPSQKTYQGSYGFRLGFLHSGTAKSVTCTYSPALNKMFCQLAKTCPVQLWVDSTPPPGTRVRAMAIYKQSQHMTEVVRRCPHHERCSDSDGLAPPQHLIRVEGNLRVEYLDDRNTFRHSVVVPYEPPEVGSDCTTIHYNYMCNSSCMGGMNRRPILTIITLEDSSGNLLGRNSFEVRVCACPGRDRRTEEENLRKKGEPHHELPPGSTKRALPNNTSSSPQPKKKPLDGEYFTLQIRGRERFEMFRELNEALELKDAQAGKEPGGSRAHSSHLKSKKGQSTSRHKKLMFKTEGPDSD
In short: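 Read-out is the blue/green (460/530 nm, 405 nm excitation) ratio after 2 h CCF4-AM loading, fitted as gain versus DMSO. Compounds, pinned at 217-fold dilution from DMSO stocks, stayed 16 h on HCT-116 beta-lactamase reporter cells seeded 5 h earlier.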

[2] = TOX21_p53_BLA_p3_viability: Viability Assessment in the Tox21 HCT-116 p53 Agonism Beta-lactamase Assay, Phase 3 (AID 2283593);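 further: cells exposed to compound for 16 h before reading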
In short: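 Cellular ATP was quantified by CellTiter-Glo luminescence, read after 30 min at room temperature. Beforehand, HCT116 cells (4000/well) received compound 5 h post-seeding, 217-fold diluted from DMSO, then incubated 16 h at 37C.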

[3] = target: Cellular tumor antigen p53 (Homo sapiens) (UniProt P04637); test: TOX21_p53_BLA_p3_ratio: Tox21 HCT-116 p53 Agonism Beta-lactamase Assay, Ratio, Phase 3 (AID 2283596)
In short: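 Cells were seeded at 4000/well, rested 5 h at 37C, then dosed with DMSO compound solutions (217-fold dilution) for 16 h. CCF4-AM substrate was loaded for 2 h at room temperature, and the 460/530 nm emission ratio was fitted for gain of signal versus DMSO.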

[4] = TOX21_p53_BLA_p4_viability: Viability Assessment in the Tox21 HCT-116 p53 Agonism Beta-lactamase Assay, Phase 4 (AID 2283597);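 further: hits lower the luminescence signal meaning cytotoxicity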
In short: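 Cytotoxicity as reduced cellular ATP (CellTiter-Glo luminescence, 30 min room temperature), measured in the same wells following the CCF4 FRET p53 reading. Human HCT-116 cells received compounds in DMSO (217-fold dilution) for 16 h.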

[5] = TOX21_p53_BLA_p5_viability: Viability Assessment in the Tox21 HCT-116 p53 Agonism Beta-lactamase Assay, Phase 5 (AID 2283600)
In short: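 Viability came from CellTiter-Glo ATP luminescence, read after 30 min at room temperature. Before this, HCT-116 p53-bla cells (4000/well) had 16 hours of compound exposure at 37C, with DMSO stocks diluted 217-fold on transfer.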

[6] = target: Cellular tumor antigen p53 (Homo sapiens) (UniProt P04637); test: TOX21_p53_BLA_p4_ratio: Tox21 HCT-116 p53 Agonism Beta-lactamase Assay, Ratio, Phase 4 (AID 2283601)
In short: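 Signal is the blue/green (460nm/530nm) ratio of cleaved versus uncleaved CCF4-AM substrate, read after 2 h substrate loading. Cells were HCT116 carrying the p53-responsive beta-lactamase reporter, dosed 16 h at 37C, 5% CO2; CellTiter-Glo measured in parallel.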

[7] = target: Cellular tumor antigen p53 (Homo sapiens) (UniProt P04637); test: TOX21_p53_BLA_p5_ratio: Tox21 HCT-116 p53 Agonism Beta-lactamase Assay, Ratio, Phase 5 (AID 2283599)
In short: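 Beta-lactamase reporter ratio (blue 460 nm over green 530 nm, 405 nm excitation) after 2 h CCF4-AM loading, in HCT-116 cells exposed 16 h at 37 C to compounds pinned at 217-fold dilution. Increases relative to DMSO baseline scored.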

[8] = CCTE_Harrill_HTTr_Viability_MCF7: CCTE's 6-hour Cell Viability Assessment for the High-Throughput Transcriptomics (HTTr) Platform, in MCF-7 cells cultured in DMEM + 10% fetal bovine serum, Harrill Lab (AID 2284010; active means hit-call score of the fitted dose curve at least 0.9, where 1 is the maximum; inactive means score below 0.9)
In short: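 Eight-point concentration series, six-hour exposure. Propidium iodide exclusion imaged to assess membrane integrity as a cytotoxicity readout; bidirectional fitting was done with DMSO as negative control and activity baseline.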

[9] = CCTE_Harrill_HTTr_Apoptosis_MCF7: CCTE's 6-hour Apoptosis Assessment for the High-Throughput Transcriptomics (HTTr) Platform, in MCF-7 cells cultured in DMEM + 10% fetal bovine serum, Harrill Lab (AID 2284011; active means hit-call score of the fitted dose curve at least 0.9, where 1 is the maximum; inactive means score below 0.9)
In short: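 High-content imaging of CellEvent Caspase 3/7 Green signal follows a six-hour exposure, with eight concentrations per chemical. MCF-7 cells grown in DMEM plus 10% fetal bovine serum; activity fitted in both directions against DMSO.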

[10] = CCTE_Harrill_HTTr_CellCount_MCF7: CCTE's Cell Proliferation Assessment for the High-Throughput Transcriptomics (HTTr) Platform, Harrill Lab (AID 2284012);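 further: count of Hoechst-stained nuclei per well by high-content imaging in MCF-7 cells; cells exposed to compound for six hours; intended direction is loss of nuclei count meaning fewer cells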
In short: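 For this full-screen endpoint, MCF-7 cultures received eight compound dilutions for six hours. Well nuclei counts from Hoechst imaging were analyzed relative to DMSO.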

Measured: outcome

OCC(O)[C@@H](O)[C@H](O)[C@H](O)CO[C@H]1O[C@H](CO)[C@@H](O)[C@H](O)[C@H]1O (stereo partly specified)
inactive: [1] | [2] | [3] | [4] | [5] | [6]

O=C(O)Cc1ccc(Cl)cc1Cl
inactive: [1] | [2] | [3] | [4] | [5]

O=NN(CCCl)C(=O)NC1CCCCC1
inactive: [1] | [2] | [3] | [4] | [5]

c1ccc([C@H]2CN3CCSC3=N2)cc1
not listed: [5]
inactive: all other assays above

CO[C@@H]1[C@@H](OC(N)=O)[C@@H](O)[C@H](Oc2ccc3c(O)c(NC(=O)c4ccc(O)c(CC=C(C)C)c4)c(=O)oc3c2C)OC1(C)C
inactive: [1] | [2] | [3] | [4] | [5]

COc1cc(NS(=O)(=O)c2ccc(N)cc2)nc(C)n1
inactive: [1] | [2] | [3] | [4] | [5]

O=S(=O)(O)CCCS(=O)(=O)O
inactive: [1] | [2] | [3] | [4] | [7] | [6]
